TWEAK Fn14 block: blocks TWEAK-Fn14 interaction in a reporter cell assay | TWEAK-stimulated Fn14 reporter cells, luciferase luminescence, 8 h | inhibition, % at 10 µM | 2% of 360,000 active | AID 1159606; in the data active = inhibition above about 50%
Peg3 promoter: inhibitors of Peg3 promoter; HeLa PEG-Prom luciferase reporter, luminescence, overnight; inhibition, % at 20 µM; 1.7% of 360,000 active;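 active = inhibition of at least 50% at 20 µM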
CF NFkB inh: blocks PAF-induced NF-kB reporter in cystic fibrosis cells; 0.86% of 360,000 active; AID 588850; KKLEB NF-kB-GFP reporter, GFP fluorescence overnight; inhibition, % at 5 µM;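 active = at least 50% inhibition at 5 µM, scaled per plate between neutral and stimulator controls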;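 also: PAF is a Pseudomonas aeruginosa culture filtrate used as stimulus; plate controls were PAF-stimulated DMSO wells for no effect and unstimulated DMSO wells for full effect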
KKLEB tox: CF airway cell cytotoxicity counter-screen; KKLEB CF airway cells viability, ATPlite luminescence, overnight; active compounds read low; cells stimulated with P. aeruginosa culture filtrate; activity change (cytotoxicity), % at 5 µM; 0.36% of 360,000 active; AID 602141;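 active = corrected activity change at or below -50% at 5 µM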
TROY signal inh: blocks TROY-dependent signaling in reporter cells; Q293 LMP1-TROYcd NF-kB luciferase reporter, 4 h; inhibition, % at 10 µM; 0.98% of 360,000 active;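 active = compounds whose plate-normalised and pattern-corrected inhibition of the luciferase reporter signal at the single screening dose is 50% or more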
HIF-2a inh: blocks HIF-2a reporter activity | 786-0 RCC cells HIF-2a reporter, luciferase luminescence, overnight | AID 624352 | inhibition, % at 18.8 µM | 0.72% of 360,000 active;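 active = inhibition of the luminescence signal of 40% or more relative to plate controls, in a single-dose primary screen at 18.75 µM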
The depositor's hits bear a star; x = no result shown. The list is not random: actives were taken first. Their share in the collection is about 4%.

SMILES	TWEAK Fn14 block	Peg3 promoter	CF NFkB inh	KKLEB tox	TROY signal inh	HIF-2a inh
Cc1ccc2nsnc2c1NC(=O)CCl	17	5	-12	3	5	7
CC1CCc2nc(N)c(C#N)c(-c3ccncc3)c2C1 (stereo not given)	3	17	-9	-10	-12	20
COc1ccc(-c2cn[nH]c2N)c(OC)c1	27	11	64*	-20	14	9
CC(OC(=O)/C=C/c1ccco1)C(=O)NC1CCCCC1C (stereo not given)	1	1	4	6	12	-8
Cc1cccn2c(=O)c3cc(C(=O)NC4CCCC4)c(=N)n(CCc4ccccc4)c3nc12	-22	69*	-58	-12	-9	-6
CN=CC1=C(O)c2ccccc2C1=O	-5	-13	4	1	30	-13
NC(=O)c1ncn([C@@H]2O[C@H](CNCc3cccc(OC4CCCC4)c3)[C@@H](O)[C@H]2O)n1	16	8	-9	7	4	3
Cc1cc(N)ncc1[N+](=O)[O-]	25	0	-6	8	-1	21
CCOc1ccc(NC(=O)C2C3CC/C=C\CCC32)cc1 (stereo not given)	-14	-38	-5	5	-13	-60
CCOC(=O)C1C(=O)C(=O)N(C2CCCCC2)C1C(=O)OCC (stereo not given)	-5	14	1	-8	1	8
CS(=O)(=O)N1CCN(c2ccnc3cc(Cl)ccc23)CC1	67*	9	-1	-2	21	8
CCOC(=O)CN1C(=O)c2ccccc2C1=O	2	-4	-10	14	-6	17
COc1cc(SC)ccc1C(=O)Nc1ccc(Br)cn1	97*	55*	-10	-85*	84*	38
O=C(c1cccs1)N1C[C@H](n2cc(C3CC3)nn2)[C@@H](O)C[C@@H]1c1ccc(Cl)cc1	8	16	9	5	-1	3
COc1cccc(-c2cc3onc(-c4ccccc4)c3c(=O)n2C)c1	70*	-283	-7	-23	61*	-184
O=C(NC(=O)c1ccccc1)Nc1ccccc1	72*	-89	-10	8	10	-86
Cc1cc(C(=O)COC(=O)c2cccc(O)c2)c(C)n1C1CC1	54*	-89	-9	0	-10	-122
Cc1cc(C)c(S(=O)(=O)Nc2ccc3c4c(cccc24)CC3)c(C)c1	28	16	57*	-34	46	18
CCCCOCCCNC(=O)C[C@@H]1C[C@@]2(C(=O)OC)CC(C)(C)CC=C2N(Cc2ccc3c(c2)OCO3)C1=O	x	x	x	x	x	12
COC(=O)C1(Cc2ccc3c(c2)CCC3)Cc2ccc3c(c2C1=O)CCC3 (stereo not given)	22	38	10	3	12	4
C/C(N=Nc1nc2ccccc2s1)=N\Nc1ccccc1O	80*	36	47	-37	7	-18
c1ccc2nc(-c3nc4ccccc4o3)ccc2c1	94*	19	-40	-27	58*	17
Nc1nc(-c2ccco2)c(-c2ccco2)s1	24	1	-4	-1	9	11
O=C(N/N=C/c1cccs1)c1n[nH]c2c1CCC2	57*	-19	15	-2	19	-10
Cc1cc(NCCCn2ccnc2)n2ncc(-c3ccc(Cl)cc3)c2n1	68*	-55	55*	-55*	70*	-162
SMILES	TWEAK Fn14 block	Peg3 promoter	CF NFkB inh	KKLEB tox	TROY signal inh	HIF-2a inh
CC(C(=O)NC(=O)NC1CCCCC1)N1CCN(c2ccc(O)cc2)CC1 (stereo not given)	2	6	19	0	4	15
COC(CNC(=O)C(=O)NCC1CCCN1S(=O)(=O)c1cccs1)OC (stereo not given)	-5	-9	-6	1	-43	-2
O=C(CN1C(=O)NC2(CCCc3ccccc32)C1=O)N1CCCCC1 (stereo not given)	7	-30	2	2	4	6
Nn1c(SCC(=O)Nc2ccc(S(N)(=O)=O)cc2)nnc1-c1ccco1	9	9	-16	6	57*	-2
CC(C)C[C@H]1CN([C@@H](CC(C)C)CN2CCCC2CN2C(=S)NC[C@@H]2Cc2ccc(O)cc2)C(=S)N1CC1CCCCC1 (stereo not given in full)	12	72*	19	1	-1	-10
O=C(Nc1ccc2c(c1)OCO2)C1CC(=O)N(c2ccc(F)cc2)C1 (stereo not given)	-3	-5	-7	2	-4	-7
CS(=O)(=O)c1ccc(Sc2nc3ccccc3[nH]2)c([N+](=O)[O-])c1	38	-4	11	5	-3	24
Cc1ccc(S(=O)(=O)N(CC(=O)c2ccccc2)C(=O)N2CCN(C)CC2)cc1	1	-6	6	9	-24	20
Cc1cccc(N2C(=O)C(Oc3ccc(Cl)cc3Cl)C2C=O)c1C (stereo not given)	-13	69*	22	-45	43	-44
COc1cccc(CSc2ccc(S(=O)(=O)N3CCOCC3)cc2C(=O)NCC2CCCO2)c1OC (stereo not given)	-35	6	-20	4	-21	20
CCOC(=O)c1c(NC(=O)COc2ccccc2)sc2c1CC(C)(C)NC2(C)C	8	75*	44	-40	23	20
CC(=O)c1c(C)nc2ccccc2c1N	-15	10	-8	1	7	13
O=C(Cc1ccccc1)Nc1nc2ccccc2[nH]1	39	-188	3	-5	64*	-209
O=C(COC(=O)c1ccccc1-n1cnnn1)c1ccc(Br)cc1	72*	11	-22	7	62*	9
CCCCCOc1ccc(CN2CCOCC2)cc1Cl	-3	-231	-17	9	16	-185
Cn1cc(C(=O)C(=O)N2CCc3ccccc32)c2ccccc21	-5	-32	5	-13	-19	-102
O=C(Nc1ccccc1C(=O)O)c1cc(S(=O)(=O)N2CCCCC2)c(Cl)cc1Cl	56*	-24	-5	11	26	-58
C=CCN(CC=C)c1cnn(-c2nc3ccccc3[nH]2)c(=O)c1Cl	39	-180	9	-9	1	-206
CCOC(=O)c1ccc(NC(=O)NCCc2cnc[nH]2)cc1	60*	-43	-23	10	0	-91
O=C1Nc2ccc(Br)cc2/C1=C/C(=O)c1ccccc1	55*	98*	18	9	11	23
CCOC(=O)/C(C#N)=C/c1cc(C)n(-c2ccc(C)cc2)c1C	42	-421	-6	2	50*	-260

Screens (PubChem)
